Bioassay records: PubChem BioAssay, National Center for Advancing Translational Sciences (NCATS)
TDP1 cell noCPT: qHTS for Inhibitors of human tyrosyl-DNA phosphodiesterase 1 (TDP1): qHTS in cells in absence of CPT. actives 15% (n = 420,000). DT40 Tdp1-/- hTDP1 cells, no CPT, ATP luminescence, 48 h. Potency, µM (doses to about 46.2 µM), for inactives: at the top dose activity change, negative = growth inhibition, actives largely listed as inhibitors; further: potency means the concentration at half of the fitted maximal effect; nearly all actives have a fitted effect of over 55% in size
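Readout: luminescence from CellTiter-Glo after 30 min in the dark at RT. Cells: DT40 Tdp1-/- with stable hTDP1, 400/well. Exposure: compounds alone, ≥48 hr, 37 °C.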
ELG1 repair inh: inhibitors of ELG1-dependent DNA repair in HEK293T cells; HEK293T ELG1-luciferase reporter, luminescence, 16 h; DNA damage induced by 5-fluorouridine; Potency, µM (doses to about 46.1 µM), for inactives: at the top dose activity change, negative = inhibition, actives largely listed as inhibitors; AID 504467; actives 2.3% (n = 330,000); further: potency means the concentration at half of the fitted maximal effect; nearly all actives have a fitted effect of over 55% in size
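HEK293T cells expressing luciferase-tagged ELG1 (2,000/well) received 5-Fluorouridine plus compound or DMSO for 16 hr at 37 °C. Luciferase was read by ONE-Glo luminescence after 30 min at room temperature.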
HT1080-NT tox: kills 2HG-producing HT-1080-NT fibrosarcoma cells. actives 1.6% (n = 360,000). HT-1080-NT fibrosarcoma viability, CellTiter-Glo ATP luminescence, 48 h. Potency, µM (titrated, usually from 46.1 µM), inactives show top-dose activity, negative = less viability, actives largely listed as cytotoxic;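 further: NT is the 2HG producing partner of a matched IDH1 knockdown line; potency means the concentration at half of the fitted maximal effect; 0% = DMSO-treated cells and -100% = media-only wells without cells; nearly all actives have a fitted effect of over 55% in size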
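HT-1080-NT; 750 cells/well; 5% FBS RPMI; 48 h compound, 37 degrees C; CellTiter-Glo luminescence; curve fitting and curve-class assignment.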
DT40 TDP1 CPT: growth inhibition of DT40 Tdp1-/-;hTDP1 cells with camptothecin (screen for TDP1 inhibitors) | Potency, µM (doses to about 46.2 µM), inactives show at the top dose activity change, negative = growth inhibition, hits mostly inhibitors | actives 12% (n = 420,000) | chicken DT40 Tdp1-/-;hTDP1 cells + 20 nM CPT, ATP luminescence, 48 h; further: potency means the concentration at half of the fitted maximal effect; nearly all actives have a fitted effect of over 55% in size
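Chicken DT40 Tdp1-/- cells stably complemented with human TDP1 were seeded at 400 cells/well in medium containing 20 nM camptothecin, exposed to pin-transferred compounds, and grown at 37 °C for at least 48 hr. Viability was read as ATP luminescence.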
IL-1B inflam inh: inhibitors of inflammasome signaling (IL-1 beta secretion); THP-1 LPS/ATP IL-1B secretion, AlphaLISA, 16 h; active compounds read low; actives 4.7% (n = 360,000); AID 743279; activity change, % at 57.5 µM; in the data active means activity change below about -50%; inconclusive means mostly about -30% to -49%
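THP-1 cells pretreated 1 hr with compounds (up to 57.5 uM final), then stimulated with LPS (250 ng/mL final) plus ATP (1.25 mM final); secreted IL-1B measured by AlphaLISA after 16 hr, decreased signal indicating inhibition.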
HT1080 IDH1KD tx: toxicity to HT-1080 IDH1 knockdown cells (counter line). actives 2% (n = 360,000). HT-1080 IDH1 knockdown viability, ATP luminescence, 48 h. Potency, µM (series often up to 46.1 µM), inactives show at the highest dose activity, negative = toxicity, most hits filed as cytotoxic;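 further: potency means the concentration at half of the fitted maximal effect; 0% = DMSO wells and -100% = cell-free medium wells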
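Using the IDH1-knockdown HT-1080 line run in the same batch and compound series as the NT line, viability after 48 h at 37 °C was determined by CellTiter-Glo luminescence and expressed as % activity.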
Numbers without * were called inactive; ? = inconclusive; / = no result shown. Compounds with a hit are over-represented: about 19% of the library has one in this group of screens. Unless noted, the call rests on the fitted dose curve; in most records, active means well fitted curve in the direction sought with a large enough effect; inconclusive means small, poorly fitted or top-dose-only effect, or another doubt; inactive means no such curve, though single readings can be large; an effect the other way counts as inactive or inconclusive. Unless noted, on the % scale 0 is the no-effect control and ±100 the full control effect.

SMILES | TDP1 cell noCPT | ELG1 repair inh | HT1080-NT tox | DT40 TDP1 CPT | IL-1B inflam inh | HT1080 IDH1KD tx
COc1ccc(OC)c(S(=O)(=O)N2CCC(C(=O)Nc3cccc(C(F)(F)F)c3)CC2)c1 | 14.6µM* | ? | -25.3% | 18.4µM* | -8.2 | -28.2%
COc1ccc(Oc2ncc3nc(-c4ccc(OC)cc4)c(=O)n(C4CC4)c3n2)cc1 | -1.4% | / | / | 6.9% | / | /
CC(C(=O)NCc1ccccc1)N1CCN(c2ccc(F)cc2)CC1 (centres undefined) | 7.1% | -1.3% | -0.3% | 5.6% | -14.3 | -1.3%
Cc1ccc(Cc2c(-c3ccccc3)nc3ccc(Br)cn23)cc1 | ? | / | -18.2% | ? | 9.0 | -0.8%
Cc1ccccc1-c1nc(CN2CCCC(C(=O)NCc3cccnc3)C2)c(C)o1 (centres undefined) | 16.4µM* | -18.5% | -7.4% | 23.1µM* | -4.9 | -13.2%
CC(=O)N1CCCC(c2cc(C(=O)Nc3ccccc3)no2)C1 (centres undefined) | ? | / | -3.7% | -24.7% | 1.9 | -16.1%
COc1ccc(CCNC(=O)c2ccc3c(c2)N(Cc2ccc(F)cc2)CCS3)c(OC)c1 | 13µM* | -17.6% | -24.5% | 14.6µM* | -54.8* | -11.8%
O=C(NCCN1C(=O)S/C(=C\c2ccccc2)C1=O)C1CCN(S(=O)(=O)c2cccs2)CC1 | 18.4µM* | -10.7% | -4.0% | 13µM* | -1.3 | -0.4%
C/C(N)=C(/C#N)C(=O)CSc1nc2ccccc2c(=O)n1-c1ccc(C)cc1 | / | 7.31µM* | / | / | / | /
O=C(CCNC(=O)C1CCN(S(=O)(=O)c2ccc(F)cc2)CC1)Nc1ccccc1 | 8.4% | ? | 15.3% | -1.2% | ? | -0.5%
CC(=O)N1CCc2cc(NC(=O)C3(C)CCN3Cc3ccc(C(C)C)cc3)ccc21 (centres undefined) | ? | / | ? | ? | -10.4 | ?
CCC(=O)N1CCc2cc(CNC(=O)Cc3ccc(F)cc3)ccc21 | -26.9% | / | / | -23.7% | / | /
C#Cc1ccc([C@@H]2C=C(C(=O)N3CCN(Cc4ccccc4)CC3)O[C@H](OCC)[C@H]2CCCO)cc1 | 23.1µM* | ? | -0.5% | ? | -20.3 | 0.4%
CCCCN(CC)CCNC(=O)C1CCCN(c2ncnc3onc(C)c23)C1 (centres undefined) | -15.6% | / | / | -26.2% | / | /
C=CCc1cccc(Cl)c1OCCCNC1CCCC1 | 18.4µM* | ? | -26.9% | 23.1µM* | -27.6 | -10.0%
COc1cccc(Nc2nc(N)nc(-c3oc4ccccc4c3C)n2)c1 | 8.2µM* | 0.2% | 10µM* | 6.51µM* | -70.6* | 7.94µM*
CCn1cc(C(=O)NCc2ccc(Cl)cc2)c(=O)c2cc(S(=O)(=O)N3CCOCC3)ccc21 | 23.1µM* | ? | -10.3% | 20.6µM* | -1.5 | -0.6%
Cc1ccc(C)c(OC(=O)c2cncc(Br)c2)c1 | -1.9% | -22.3% | 11.9% | -1.8% | 10.1 | 4.6%
CC(=O)N1CCN(C(=O)COC(=O)COc2ccc(C#N)cc2)CC1 | -1.0% | 9.2% | 20.8% | 1.4% | -0.9 | 21.7%
COc1ccc(N2CCN(C(=O)CCn3c(=O)[nH]c4cc(OC)c(OC)cc4c3=O)CC2)cc1 | -10.2% | / | / | -1.2% | / | /
CCc1nc2ccc(C(=O)NCCCN3CCCC3=O)cn2c1N(C)Cc1ccc(OC)cc1 | ? | / | 2.6% | 16.4µM* | 0.0 | 11.1%
COc1ccc(CC(=O)NCc2ccc3c(c2)CCN3C(=O)c2ccccc2)cc1OC | 2.2% | / | / | 1.1% | / | /
COc1ccc(C=O)cc1OS(=O)(=O)c1ccc(NC(C)=O)cc1 | 3.66µM* | ? | -26.4% | ? | 20.4 | ?
